Among the data in PubChem BioAssay (EPA / NIEHS) are AC50 and outcome values, retold here.

The target of assay [1] is zebrafish Estrogen Receptor (ER1), esr1 (gene 259252) (UniProt P57717). Nature of the assay: ATG_zfER1_XSP2: Attagene TRANS-FACTORIAL Multi-Species (XSP2) HepG2 Assay for zebrafish Estrogen Receptor (ER1) (AID 2283816). The procedure, abridged: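 HepG2 cells transiently transfected with a GAL4-UAS reporter and a chimeric zebrafish ER1-Gal4 construct, dosed 24 h. Reporter mRNA quantified by RT-PCR, labelling, HpaI digestion and capillary electrophoresis, relative to DMSO.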

In assay [2] the target is chicken Estrogen Receptor (ERa), ESR1 (gene 396099) (UniProt P06212). Nature of the assay: ATG_chERa_XSP2: Attagene TRANS-FACTORIAL Multi-Species (XSP2) HepG2 Assay for chicken Estrogen Receptor (ERa) (AID 2283817).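 Also: actives raise reporter signal above DMSO so AC50 reflects ER activation.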 The procedure, abridged:
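HepG2 cells transiently transfected with multiplexed GAL4-UAS reporter units expressing chimeric chicken ERa-Gal4; 24 h compound exposure. Reporter mRNA measured by RT-PCR with 6-FAM labelling, HpaI digestion and capillary electrophoresis; gain-of-signal fitted versus DMSO.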

Assay [3] concerns zebrafish Estrogen Receptor (ER2a), gene 317734. Nature of the assay: ATG_zfER2a_XSP2: Attagene TRANS-FACTORIAL Multi-Species (XSP2) HepG2 Assay for zebrafish Estrogen Receptor (ER2a) (AID 2283818).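 Also: hits raise reporter mRNA so AC50 reflects activation of zebrafish ER2a.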 Summed up: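 HepG2 cells transiently transfected with GAL4-UAS reporter units and chimeric zebrafish ER2a-Gal4, exposed 24 h; medium contains 3 nM 6-alpha-fluorotestosterone and 1.5 nM norgestrel. Reporter mRNA quantified by RT-PCR, HpaI digestion, capillary electrophoresis; gain versus DMSO.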

The subject of assay [4] is frog Estrogen Receptor (ER), gene 398734. The experiment in a line: ATG_frER1_XSP2: Attagene TRANS-FACTORIAL Multi-Species (XSP2) HepG2 Assay for frog Estrogen Receptor (ER) (AID 2283821).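 Also: hits raise reporter mRNA above DMSO baseline so potency means agonist or activator.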 Summed up: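 HepG2, transient MRTU transfection, chimeric NR-GAL4/UAS reporters; 24 h compound exposure, 24-well. Readout: reporter mRNA via RT-PCR + capillary electrophoresis, fluorescence. Positive fit vs DMSO baseline.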

The subject of assay [5] is zebrafish Estrogen Receptor (ER2b), gene 317733. Nature of the assay: ATG_zfER2b_XSP2: Attagene TRANS-FACTORIAL Multi-Species (XSP2) HepG2 Assay for zebrafish Estrogen Receptor (ER2b) (AID 2283823).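 Also: fitted upward as reporter gain over DMSO so potency reflects activation.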 Summed up: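 In this multiplexed trans-activation format, HepG2 cells expressing exogenous NR-Gal4 fusions drive GAL4-UAS reporters. Exposure lasts 24 h, and reporter mRNA induction is read by RT-PCR with capillary electrophoresis detection.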

Assay [6] deals with frog Estrogen Receptor (ER2), gene 100174814. The experiment in a line: ATG_frER2_XSP2: Attagene TRANS-FACTORIAL Multi-Species (XSP2) HepG2 Assay for frog Estrogen Receptor (ER2) (AID 2283828). Summed up: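 Human liver HepG2, transient MRTU transfection (TRANS format, exogenous NR–Gal4). 24 h cpd exposure. Total RNA → RT → PCR → FAM label → HpaI cut → CE. Positive direction vs DMSO.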

In assay [7] the target is Peroxisome proliferator-activated receptor gamma (Homo sapiens) (UniProt P37231). Nature of the assay: ATG_hPPARg_XSP2: Attagene TRANS-FACTORIAL Multi-Species (XSP2) HepG2 Assay for human Peroxisome Proliferator-activated Receptor gamma (PPARg) (AID 2283829).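 Also: actives raise reporter mRNA above DMSO so AC50 reflects PPARg activation.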 The procedure, abridged:
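Multiplexed transactivation in transfected HepG2 liver cells. Gal4-chimeric receptor activity reported as induced reporter transcript after 24 h.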

Assay [8] has as its target Nuclear receptor subfamily 1 group I member 2 (Mus musculus) (UniProt O54915). The experiment in a line: ATG_mPXR_XSP2: Attagene TRANS-FACTORIAL Multi-Species (XSP1) HepG2 Assay for mouse Pregnane X Receptor (PXR) (AID 2283831). Summed up: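 Human liver HepG2 cells expressing exogenous receptor-GAL4 chimeras were exposed to test chemicals for 24 h. Induction of reporter mRNA was scored as gain of fluorescence signal over DMSO controls.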

Assay [9] relates to zebrafish Peroxisome Proliferator-activated Receptor gamma (PPARg), gene 557037. The experiment in a line: ATG_zfPPARg_XSP2: Attagene TRANS-FACTORIAL Multi-Species (XSP2) HepG2 Assay for zebrafish Peroxisome Proliferator-activated Receptor gamma (PPARg) (AID 2283833).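 Also: reporter mRNA from a zebrafish PPARg GAL4 chimera measured by RT-PCR and capillary electrophoresis; actives increase reporter signal over DMSO so AC50 reflects activation.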 Summed up:
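Cell-based transactivation of a chimeric zebrafish PPARg-GAL4 receptor was assessed in transiently transfected HepG2 cells after 24 h of treatment. Reporter mRNA induction, detected fluorescently after RT-PCR, was analysed in the positive direction against DMSO.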

Assay [10] concerns turtle Thyroid Hormone Receptor, alpha (TRa), gene 101949057. The experiment in a line: ATG_trTRa_XSP2: Attagene TRANS-FACTORIAL Multi-Species (XSP1) HepG2 Assay for turtle Thyroid Hormone Receptor, alpha (TRa) (AID 2283834).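 Also: hits raise reporter mRNA over the DMSO baseline so AC50 marks activators.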 The procedure, abridged:
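Gain-of-signal reporter transcription measured in transiently transfected HepG2 at 24 h post-dose. Fluorescent RT-PCR products were resolved by capillary electrophoresis and compared with DMSO vehicle.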

Assay [11] in a line: ATG_M_61_XSP2: Attagene TRANS-FACTORIAL Multi-Species (XSP2) HepG2 Assay for M61 Transcription Factor (Internal Marker) (AID 2283835; active = hit-call score of the fitted dose curve at least 0.9, where 1 is the maximum; inactive = score below 0.9;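 also: reporter mRNA of an internal background marker read by RT-PCR and capillary electrophoresis; active means a rise in signal above the DMSO baseline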). The procedure, abridged:
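HepG2 cells transiently transfected with multiple GAL4-UAS reporter units; 3 nM 6-alpha-fluorotestosterone and 1.5 nM norgestrel present to stimulate androgen receptor. After 24 h compound exposure, reporter mRNA measured by RT-PCR and capillary electrophoresis fluorescence, gain-of-signal versus DMSO baseline.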

In assay [12] the target is zebrafish Thyroid Hormone Receptor beta (TRb), thrb (gene 30607) (UniProt Q9PVE4). The experiment in a line: ATG_zfTRb_XSP2: Attagene TRANS-FACTORIAL Multi-Species (XSP1) HepG2 Assay for zebrafish Thyroid Hormone Receptor beta (TRb) (AID 2283836). The procedure, abridged:
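HepG2 cells transiently transfected with chimeric zebrafish TRb-GAL4 reporter units, dosed 24 h with 3 nM 6-alpha-fluorotestosterone and 1.5 nM norgestrel present. Reporter mRNA quantified by RT-PCR and capillary electrophoresis; gain fitted against DMSO.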

The nature of assay [13]: ATG_XTT_Cytotoxicity_XSP2: Cytotoxicity Assessment in the Attagene TRANS-FACTORIAL Multi-Species (XSP2) HepG2 Assay (AID 2283837). The procedure, abridged: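 HepG2 cells, transiently transfected with multiple reporter constructs, exposed to chemical for 24 h. Cell number assessed with XTT fluorescence read-out; loss of signal fitted relative to DMSO.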
Assay [14] addresses human Thyroid hormone Receptor alpha (TRa), THRA (gene 7067) (UniProt P10827). The experiment in a line: ATG_hTRa_XSP2: Attagene TRANS-FACTORIAL Multi-Species (XSP2) HepG2 Assay for human Thyroid hormone Receptor alpha (TRa) (AID 2283838). The procedure, abridged:
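HepG2 cells were transiently transfected with GAL4-UAS reporter units for chimeric human TRa-Gal4 and dosed for 24 hours, with 3 nM 6-alpha-fluorotestosterone and 1.5 nM norgestrel present. Reporter mRNA was quantified by RT-PCR, FAM labelling and capillary electrophoresis, with gain of signal fitted versus DMSO.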

The target in assay [15] is frog Thyroid hormone Receptor alpha (TRa), thra-a (gene 397942) (UniProt P15204). The experiment in a line: ATG_frTRa_XSP2: Attagene TRANS-FACTORIAL Multi-Species (XSP2) HepG2 Assay for frog Thyroid hormone Receptor alpha (TRa) (AID 2283839). The procedure, abridged: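 Frog thyroid receptor alpha was tested as an exogenous NR-Gal4 fusion in transiently transfected HepG2 cells. After 24 h chemical treatment, reporter mRNA induction was quantified by RT-PCR and capillary electrophoresis, with gain-of-signal analysed relative to DMSO.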

Assay [16] addresses human Thyroid hormone Receptor beta (TRb), THRB (gene 7068) (UniProt P10828). Nature of the assay: ATG_hTRb_XSP2: Attagene TRANS-FACTORIAL Multi-Species (XSP2) HepG2 Assay for human Thyroid hormone Receptor beta (TRb) (AID 2283840).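 Also: actives raise reporter mRNA so potency reflects agonist-like gain of signal.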 Summed up: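 In this cell-based multiplex, HepG2 liver cells carrying transfected GAL4-UAS reporter constructs are exposed to chemical for 24 hours, then reporter transcripts are measured by RT-PCR with capillary electrophoresis, scored as gain of signal against DMSO.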

In assay [17] the target is human Vascular Endothelial Growth Factor Receptor 1 (VEGFR1), FLT1 (gene 2321) (UniProt P17948). Nature of the assay: NVS_ENZ_hVEGFR1: NovaScreen (NVS) Enzymatic Assay for human Vascular Endothelial Growth Factor Receptor 1 (VEGFR1) (AID 2283226). Summed up: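 Cell-free assay of recombinant human VEGFR1 kinase with substrate, measured 1 h after dosing; fluorescence with electrophoretic mobility-shift separation of substrate and product, referenced to DMSO; primary screen at 25 uM in duplicate, actives then run in concentration series.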

In assay [18] the target is human Adenosine A2a Receptor (AdoRA2a), ADORA2A (gene 135) (UniProt P29274). The experiment in a line: NVS_GPCR_hAdoRA2a: NovaScreen (NVS) G Protein-Coupled Receptor Assay for human Adenosine A2a Receptor (AdoRA2a) (AID 2283256). Summed up:
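Radioligand displacement on HEK293-derived membrane protein, cell-free; filter-based scintillation counting 1.5 hours after dosing, loss of signal vs DMSO. Single-point duplicate screen at 25 uM, actives retested in concentration series.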

The target in assay [19] is human CYP2C9, CYP2C9 (gene 1559) (UniProt P11712). The experiment in a line: NVS_ADME_hCYP2C9: NovaScreen (NVS) CYP450-related Enzyme Activity (ADME) Assay for human CYP2C9 (AID 2283108). Summed up: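 Cell-free assay of recombinant human CYP2C9 produced in Sf9 cells, with enzyme activity read by fluorescence intensity 0.75 h after compound addition. Loss of signal versus an acetonitrile negative control indicates inhibition. Primary screen used 10 uM in duplicate; actives were retested in concentration series.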

The next assay relates to DIO2 (gene 1734). Nature of the assay: CCTE_GLTED_hDIO2: CCTE's human Deiodinase 2 (DIO2) Inhibition Assay, Great Lakes Toxicology and Ecology Division (GLTED) Lab (AID 2284050). Summed up: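 Cell-free human DIO2 incubated 3 h with chemical; liberated iodide quantified by Sandell-Kolthoff absorbance. Triplicate plates; loss of signal fitted vs DMSO.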

Each structure is given as a SMILES string. “And” between values parts separate entries of the source, which are not always exact repeats. Identical values can stand only once. Results filed as inconclusive are left out. The source made the active and inactive calls. The calls were made as follows, unless noted: active = hit-call score of the fitted dose curve at least 0.9, where 1 is the maximum; inconclusive = response in the unintended direction; inactive = score below 0.9.

Chain of human Thyroid hormone Receptor alpha (TRa), THRA (gene 7067) (P10827 whole entry, looked up, the tested form may be a part): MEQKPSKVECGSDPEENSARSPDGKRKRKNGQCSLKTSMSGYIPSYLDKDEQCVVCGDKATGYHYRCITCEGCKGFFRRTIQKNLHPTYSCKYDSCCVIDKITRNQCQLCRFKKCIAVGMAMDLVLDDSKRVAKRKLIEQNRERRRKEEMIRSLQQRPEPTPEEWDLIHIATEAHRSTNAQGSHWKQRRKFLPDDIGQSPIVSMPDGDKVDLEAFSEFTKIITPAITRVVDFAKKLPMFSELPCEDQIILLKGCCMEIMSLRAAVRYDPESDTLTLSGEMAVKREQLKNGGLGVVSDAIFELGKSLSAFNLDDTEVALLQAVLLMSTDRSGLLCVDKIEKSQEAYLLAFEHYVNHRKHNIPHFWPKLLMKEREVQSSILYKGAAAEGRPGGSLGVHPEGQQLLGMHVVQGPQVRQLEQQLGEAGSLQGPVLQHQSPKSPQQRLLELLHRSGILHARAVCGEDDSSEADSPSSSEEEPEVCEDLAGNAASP
Chain of human Thyroid hormone Receptor beta (TRb), THRB (gene 7068) (P10828 whole entry, looked up, the tested form may be a part): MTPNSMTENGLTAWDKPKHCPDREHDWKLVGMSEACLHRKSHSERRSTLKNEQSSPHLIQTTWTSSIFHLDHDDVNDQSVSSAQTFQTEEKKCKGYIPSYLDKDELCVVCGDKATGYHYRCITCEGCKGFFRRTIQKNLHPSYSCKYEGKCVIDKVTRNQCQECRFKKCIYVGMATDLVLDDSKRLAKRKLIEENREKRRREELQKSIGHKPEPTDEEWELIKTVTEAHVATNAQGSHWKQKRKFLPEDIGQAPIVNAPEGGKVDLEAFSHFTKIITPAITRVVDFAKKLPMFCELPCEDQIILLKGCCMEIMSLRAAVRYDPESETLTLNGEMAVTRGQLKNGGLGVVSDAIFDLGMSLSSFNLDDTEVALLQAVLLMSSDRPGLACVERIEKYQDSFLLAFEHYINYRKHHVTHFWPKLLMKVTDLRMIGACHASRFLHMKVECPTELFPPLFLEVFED
Chain of zebrafish Estrogen Receptor (ER1), esr1 (gene 259252) (P57717 whole entry, looked up, the tested form may be a part): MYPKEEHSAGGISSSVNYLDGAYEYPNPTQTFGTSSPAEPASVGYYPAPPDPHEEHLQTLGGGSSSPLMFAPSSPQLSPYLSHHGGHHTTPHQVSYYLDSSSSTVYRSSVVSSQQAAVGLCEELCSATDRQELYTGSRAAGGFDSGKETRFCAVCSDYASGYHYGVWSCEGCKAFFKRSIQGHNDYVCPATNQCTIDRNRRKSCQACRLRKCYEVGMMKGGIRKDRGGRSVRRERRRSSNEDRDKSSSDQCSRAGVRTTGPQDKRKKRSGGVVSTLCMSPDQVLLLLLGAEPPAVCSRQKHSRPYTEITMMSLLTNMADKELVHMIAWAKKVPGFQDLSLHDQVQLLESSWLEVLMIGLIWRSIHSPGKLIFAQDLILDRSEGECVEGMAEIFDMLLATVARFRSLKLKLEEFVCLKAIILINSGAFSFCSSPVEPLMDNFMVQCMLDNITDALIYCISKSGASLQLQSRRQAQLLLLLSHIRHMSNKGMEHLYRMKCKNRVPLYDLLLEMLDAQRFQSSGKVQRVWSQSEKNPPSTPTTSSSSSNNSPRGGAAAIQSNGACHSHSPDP
Chain of chicken Estrogen Receptor (ERa), ESR1 (gene 396099) (P06212 whole entry, looked up, the tested form may be a part): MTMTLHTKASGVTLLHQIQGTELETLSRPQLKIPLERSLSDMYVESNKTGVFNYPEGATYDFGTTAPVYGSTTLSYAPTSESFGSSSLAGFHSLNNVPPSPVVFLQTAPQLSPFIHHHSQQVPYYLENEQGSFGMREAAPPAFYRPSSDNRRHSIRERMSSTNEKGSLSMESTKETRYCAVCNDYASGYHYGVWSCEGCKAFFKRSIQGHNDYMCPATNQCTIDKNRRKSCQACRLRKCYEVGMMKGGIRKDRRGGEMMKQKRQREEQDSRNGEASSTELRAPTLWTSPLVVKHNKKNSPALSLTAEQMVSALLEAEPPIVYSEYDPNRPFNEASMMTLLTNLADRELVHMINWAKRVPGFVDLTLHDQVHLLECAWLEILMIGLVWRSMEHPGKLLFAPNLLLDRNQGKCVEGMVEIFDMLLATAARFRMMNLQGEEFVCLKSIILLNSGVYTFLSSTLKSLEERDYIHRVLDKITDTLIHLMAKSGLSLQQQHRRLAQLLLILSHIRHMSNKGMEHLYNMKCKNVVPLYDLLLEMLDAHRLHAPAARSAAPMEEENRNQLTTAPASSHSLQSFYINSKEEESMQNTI
Chain of Peroxisome proliferator-activated receptor gamma (Homo sapiens) (P37231 whole entry, looked up, the tested form may be a part): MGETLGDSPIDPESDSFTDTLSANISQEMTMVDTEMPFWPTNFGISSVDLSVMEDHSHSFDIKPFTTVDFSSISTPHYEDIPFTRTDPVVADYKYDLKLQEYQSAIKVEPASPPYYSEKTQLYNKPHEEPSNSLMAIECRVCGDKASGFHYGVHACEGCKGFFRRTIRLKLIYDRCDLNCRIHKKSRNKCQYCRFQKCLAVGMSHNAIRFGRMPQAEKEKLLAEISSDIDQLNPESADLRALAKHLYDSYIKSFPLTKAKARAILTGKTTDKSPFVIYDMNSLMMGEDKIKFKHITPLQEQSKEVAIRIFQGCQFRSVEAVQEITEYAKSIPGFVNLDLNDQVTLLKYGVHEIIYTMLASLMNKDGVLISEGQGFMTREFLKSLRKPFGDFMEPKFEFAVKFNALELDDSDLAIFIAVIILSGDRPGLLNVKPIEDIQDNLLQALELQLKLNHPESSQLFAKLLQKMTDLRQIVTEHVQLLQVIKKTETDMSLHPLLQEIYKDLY
Chain of Nuclear receptor subfamily 1 group I member 2 (Mus musculus) (O54915 whole entry, looked up, the tested form may be a part): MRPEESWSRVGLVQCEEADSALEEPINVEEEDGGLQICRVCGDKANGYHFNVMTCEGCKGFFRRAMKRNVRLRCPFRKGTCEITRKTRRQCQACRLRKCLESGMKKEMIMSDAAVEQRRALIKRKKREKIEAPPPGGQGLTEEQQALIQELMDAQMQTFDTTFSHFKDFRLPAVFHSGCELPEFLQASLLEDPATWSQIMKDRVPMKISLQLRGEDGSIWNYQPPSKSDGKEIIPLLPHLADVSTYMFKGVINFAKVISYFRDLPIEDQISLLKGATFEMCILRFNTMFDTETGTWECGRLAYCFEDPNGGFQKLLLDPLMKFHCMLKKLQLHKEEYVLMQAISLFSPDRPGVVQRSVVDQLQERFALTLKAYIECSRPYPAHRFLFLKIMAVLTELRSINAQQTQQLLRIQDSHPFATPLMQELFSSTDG
Chain of frog Thyroid hormone Receptor alpha (TRa), thra-a (gene 397942) (P15204 whole entry, looked up, the tested form may be a part): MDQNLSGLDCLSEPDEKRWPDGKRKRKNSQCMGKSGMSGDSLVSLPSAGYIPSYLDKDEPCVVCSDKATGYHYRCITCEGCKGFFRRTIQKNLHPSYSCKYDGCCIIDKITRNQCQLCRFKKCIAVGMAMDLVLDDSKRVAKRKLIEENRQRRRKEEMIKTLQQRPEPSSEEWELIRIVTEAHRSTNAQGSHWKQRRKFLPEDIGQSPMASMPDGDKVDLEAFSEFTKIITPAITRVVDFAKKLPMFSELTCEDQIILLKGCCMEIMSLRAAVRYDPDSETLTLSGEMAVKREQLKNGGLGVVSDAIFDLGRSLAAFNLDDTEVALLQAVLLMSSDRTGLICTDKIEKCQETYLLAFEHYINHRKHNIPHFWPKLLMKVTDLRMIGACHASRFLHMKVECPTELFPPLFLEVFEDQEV
Chain of human CYP2C9, CYP2C9 (gene 1559) (P11712 whole entry, looked up): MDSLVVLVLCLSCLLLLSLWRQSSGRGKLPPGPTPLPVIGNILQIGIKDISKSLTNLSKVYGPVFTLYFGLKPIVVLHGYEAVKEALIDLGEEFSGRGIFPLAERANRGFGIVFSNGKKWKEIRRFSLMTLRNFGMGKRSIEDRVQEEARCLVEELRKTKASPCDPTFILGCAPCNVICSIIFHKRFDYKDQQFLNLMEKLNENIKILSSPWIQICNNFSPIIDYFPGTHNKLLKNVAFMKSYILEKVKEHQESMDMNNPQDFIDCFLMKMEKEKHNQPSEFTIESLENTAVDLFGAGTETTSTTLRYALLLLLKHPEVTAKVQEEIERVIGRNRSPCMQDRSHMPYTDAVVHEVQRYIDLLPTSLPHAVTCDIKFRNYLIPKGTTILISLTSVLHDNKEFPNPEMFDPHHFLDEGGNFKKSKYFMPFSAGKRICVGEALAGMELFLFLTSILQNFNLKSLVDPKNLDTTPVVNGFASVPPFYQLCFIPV
Chain of human Adenosine A2a Receptor (AdoRA2a), ADORA2A (gene 135) (P29274 whole entry, looked up): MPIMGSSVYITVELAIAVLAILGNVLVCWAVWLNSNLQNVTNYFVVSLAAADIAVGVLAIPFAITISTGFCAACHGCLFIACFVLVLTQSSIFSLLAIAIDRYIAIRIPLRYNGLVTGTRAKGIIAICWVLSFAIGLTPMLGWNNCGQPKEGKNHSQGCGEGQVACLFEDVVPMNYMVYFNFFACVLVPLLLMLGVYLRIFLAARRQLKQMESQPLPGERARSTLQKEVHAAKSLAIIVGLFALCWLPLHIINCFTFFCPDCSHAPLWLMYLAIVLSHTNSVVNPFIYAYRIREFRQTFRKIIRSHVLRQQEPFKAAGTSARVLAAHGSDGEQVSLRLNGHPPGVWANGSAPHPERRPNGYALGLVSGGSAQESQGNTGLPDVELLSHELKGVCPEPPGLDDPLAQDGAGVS
Chain of zebrafish Thyroid Hormone Receptor beta (TRb), thrb (gene 30607) (Q9PVE4 whole entry, looked up, the tested form may be a part): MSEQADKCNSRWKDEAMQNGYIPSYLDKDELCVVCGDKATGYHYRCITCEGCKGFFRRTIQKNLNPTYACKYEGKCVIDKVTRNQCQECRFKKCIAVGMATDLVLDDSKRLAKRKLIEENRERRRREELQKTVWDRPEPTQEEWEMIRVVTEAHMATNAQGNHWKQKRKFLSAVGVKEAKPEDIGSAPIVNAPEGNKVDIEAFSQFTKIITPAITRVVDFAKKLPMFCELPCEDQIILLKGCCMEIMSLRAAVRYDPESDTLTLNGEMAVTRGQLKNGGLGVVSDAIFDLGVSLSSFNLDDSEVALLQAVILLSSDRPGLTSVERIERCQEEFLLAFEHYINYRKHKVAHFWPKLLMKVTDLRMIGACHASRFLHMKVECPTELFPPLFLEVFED

On to `Cc1cc(O)cc(C)c1Cl`, for which the AC50 was 76 µM (active) and 29.7 µM (active) in assay [1]; 24.2 µM (active) and 31.7 µM (active) in assay [2]; 100 µM (active) and 23.8 µM (active) in assay [3]; 66.8 µM (active) and 26.3 µM (active) in assay [4]; 68.1 µM (active) and 34.5 µM (active) in assay [5]; 29.3 µM (active) and 19.5 µM (active) in assay [6]. Besides, in [7], the AC50 is 48.2 µM (active) and 63.3 µM (active). In addition, the compound was classed as inactive in assay [8], in assay [9], in [10], in assay [11], in [12] and in assay [13]. In addition, the compound was classed as inactive in [14], in assay [15] and in assay [16].
In the case of `CC(=O)CCc1ccccc1`, in assay [17], the compound was called inactive.
On to `CCC(C)(CCC(C)C)C(=O)O` (stereo not given), for which the compound was called inactive in assay [18].
In the case of `Sc1nc2ccccc2s1`, the AC50 in assay [19] was 1.9 µM (active). The outcome in the assay on DIO2 (gene 1734) was inactive.
